ChEMBL document CHEMBL3988442, “University of Dundee, Small-Polar-MMV Screening Library” (2021)
The whole screen tested about 48,000 compounds, of which about 13,000 (27%) showed an effect of 50% or more. The list shows a part of the results.

These compounds were tested on Wolbachia pipientis (assay: Anti-Wolbachia Cell-Based Screen). Conditions: 5 µM.
Format: functional
Design: scale not given: in the data most compounds retested in dose-response had high values

Compound	Percent Effect [%]
COCCN1C[C@H]2CCN(c3ncccn3)CC[C@H]2S1(=O)=O	-6.135
COc1ccc(-c2noc(CNC(C)Cn3cccn3)n2)c(OC)c1 (stereo not drawn)	-1.941
CC(C)C1CN(C(=O)Nc2cnn(CC(F)F)c2)CCS1 (stereo not drawn)	-11.36
CCc1nc(C)sc1CN1CC[C@@](O)(C2CC2)[C@H](C)C1	90.8
CCCn1cc(C(=O)NCCC(=O)NC2CCCCC2)c(C)n1	-18.08
O=C(CN1CCN(C(=O)c2cccc(-c3ccoc3)c2)CC1)C1CC1	-1.743
c1cnc(N2CCC3(CCCN(CC4CCCCC4)C3)C2)cn1 (stereo not drawn)	13.44
Cc1cc(C)nc(C2CCCN2C(=O)c2cnco2)n1 (stereo not drawn)	140.7
Cc1c(-c2nnc(SCC(=O)O)n2C(C)c2ccccc2)cnn1C (stereo not drawn)	8.856
CCn1c(C)nnc1CN(C)C1CCN(CCn2cccn2)C1 (stereo not drawn)	0.3298
COCCCNC(=O)Cc1cc(-c2ccc(Cl)cc2)on1	18.42
Cc1ccn(Cc2nc(CC(C)C)no2)c(=O)c1	-2.116
CCN(CC)c1ccc(NC(=O)NCC2(C(N)=O)CCOCC2)cn1	-0.5907
CN(C1CCc2ccccc2C1)S(C)(=O)=O (stereo not drawn)	-5.064
O=C(C(O)c1ccccc1Cl)N1CCCN(Cc2cccnc2)CC1 (stereo not drawn)	-0.1768
Cc1cc(C(=O)N2CCC(Nc3cccnc3)CC2)c(C)s1	98.75
N#CCCN(C(=O)CN1CCCC1c1ccsc1)c1ccccc1F (stereo not drawn)	-4.506
CC(=O)N1CCc2nc(-c3ccccc3)nc(NC(C)C)c2CC1	96.01
c1cc(-c2noc(CN3CCn4c(nnc4C4CC4)C3)n2)co1	-9.374
CC(C)[C@@H]1CN(CCOc2ccc(Cl)cc2)C[C@H]1NS(C)(=O)=O	1.84
CCCC(Nc1c(C#N)c(=O)n(C)c(=O)n1C)c1ccc(F)cc1F (stereo not drawn)	-0.1424
CC(O)CN1CCN(C(=O)c2ccc(N(C)C)nn2)CC1 (stereo not drawn)	2.216
CCc1ocnc1C(=O)N1CCC2(CCCN(CC(C)(C)C)C2=O)C1 (stereo not drawn)	100.3
CCn1ccnc1CN1CCCN(C(=O)c2sccc2C#N)CC1	2.639
CC(C)NC(=O)N1CC[C@@H]2CN(Cc3cccc(Cl)c3)S(=O)(=O)[C@@H]2CC1	-12.85
COc1ccc(CN(Cc2cncn2C)CC2CCCO2)cc1.O=C(O)CC(O)(CC(=O)O)C(=O)O (stereo not drawn)	108.8
OC(CN1CC(n2cccn2)C1)c1ccc2c(c1)OCCO2 (stereo not drawn)	-60.78
COc1cc(CNc2ccc(Cl)cc2)ccc1OCC(=O)O	106
